Source: PubChem BioAssay (Sanford-Burnham Center for Chemical Genomics)
ER stress surv: protection against thapsigargin ER stress killing – CSM14.1 cells, ATP luminescence, primary screen; CSM14.1 thapsigargin ER stress survival; relative survival (cellular ATP), % at 15 µg/mL (by protocol); 0.33% of 48,000 active; AID 1010, 2008;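 active = survival measured by cellular ATP above 50% at 15 µg/ml in the first screen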;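 also: cell death triggered by about 15 µM thapsigargin; ATP read 24 h after thapsigargin was added; plate controls were thapsigargin with DMSO for no effect and DMSO without thapsigargin for full effect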
Starred values were filed as active, the others as inactive. Only a selection was taken, and hits are over-represented in it overall.

SMILES	ER stress surv
CCN1C(=O)/C(=C\c2ccc([N+](=O)[O-])o2)SC1=S	-2.9
O=c1oc(COc2ccccc2Cl)nc2ccccc12	-2.3
COc1ccc(C2Nc3ccccc3NC3=C2C(=O)CC(C)(C)C3)cc1COc1ccc(F)cc1 (stereo not given)	60.9*
COc1ccc(C(C)=O)cc1N1C(=O)C=CC1=O	-7.1
CCn1c2ccccc2c2cc(CN3CCN(C(=O)c4ccncc4)CC3)ccc21	16.6
CCOc1ccc(Nc2nc(-c3cccs3)cs2)cc1	0.0
COc1ccc(NC(=O)CCN2C(=O)/C(=C\c3ccc(C)cc3)SC2=S)cc1	51.0*
COc1ccc(C2CC(=O)C3=C(C2)Nc2ccccc2NC3c2ccccc2C)cc1 (stereo not given)	98.9*
O=c1oc2cc(O)c([N+](=O)[O-])cc2cc1-c1csc(-c2ccc(Br)cc2)n1	-3.4
CC(C)(C)NC(=O)c1cc(NC(=O)c2cccs2)cc(NC(=O)c2cccs2)c1	3.6
O=C1CC(c2ccc3c(c2)OCO3)CC2=C1C(c1ccc(C(F)(F)F)cc1)Nc1ccccc1N2 (stereo not given)	122.3*
COc1ccc(CCNC(=O)/C(=C/c2ccc(C(C)C)cc2)NC(=O)c2ccccc2)cc1OC	79.3*
CN1CCC(=NNC(=O)c2cc3ccccc3cc2O)CC1	0.8
O=C1CC(c2ccc(Cl)cc2)CC2=C1C(c1cc3c(cc1[N+](=O)[O-])OCO3)Nc1ccccc1N2 (stereo not given)	83.8*
CCN(CC)C(=O)c1ccc(CN(c2ccc(OC)cc2)S(=O)(=O)c2ccccc2)cc1	124.3*
Cc1cc(NC(=O)c2ccc(-c3ccc(Cl)cc3)o2)ccc1NC(=O)c1ccco1	61.7*
Cc1ccc(/C(O)=C2\C(=O)C(=O)N(CCCC(=O)O)C2c2ccc(N(C)C)cc2)cc1 (stereo not given)	3.7
COc1ccc(C2CC(=O)C3=C(C2)Nc2ccccc2NC3c2ccncc2)cc1OC (stereo not given)	6.1
COc1cc(NC(=O)c2ccc(-c3ccc(Cl)cc3)o2)ccc1NC(=O)c1ccco1	-1.0
O=C1N/C(=N\N=C\c2ccco2)SC1Cc1cc(Cl)ccc1Cl (stereo not given)	8.4
Cc1ccc(-n2c(=O)c3c4c(sc3n3cnnc23)COC(C)(C)C4)cc1	6.9
O=[N+]([O-])c1cccc(/C=N\N2CCN(C(c3ccccc3)c3ccccc3)CC2)c1	52.4*
Cc1ccc(C2CC(C(F)(F)F)n3ncc(C(=O)N(Cc4ccccc4)Cc4ccccc4)c3N2)cc1 (stereo not given)	3.6
O=C(Nc1nnc(-c2ccc(F)cc2)s1)c1ccc(Cl)cc1Cl	11.7
CCOC(=O)C(CCOc1c(C)cc(Cl)cc1C)C(=O)OCC	1.0
SMILES	ER stress surv
CCOC(=O)C1=C(C)N=c2s/c(=C\c3ccco3)c(=O)n2C1c1ccccc1OC (stereo not given)	8.7
Cc1ccc(C(=O)Nc2c(C)cc(C)cc2C)cc1	5.6
O=C(/C=C/c1ccc2c(c1)OCO2)c1ccc(Br)cc1	3.6
CC1(C)CC(=O)C2=C(C1)Nc1ccccc1NC2c1cccc(F)c1 (stereo not given)	-0.4
Cc1cc(OCCOCCN2CCC(C)CC2)ccc1Cl	-3.3
CSc1ccc(C2Nc3ccccc3NC3=C2C(=O)CC(C)(C)C3)cc1 (stereo not given)	11.2
CC(C)OP(=O)(OC(C)C)C(Nc1cccc(N)c1)c1cccc(N)c1 (stereo not given)	81.1*
C(#Cc1ccccc1)CN1CCN(CC#Cc2ccccc2)CC1	5.2
Cc1[nH]c2ccccc2c1C=Nc1cc(Cl)cc(Cl)c1	-0.5
O=C1c2ccccc2/C(=N/Nc2ccc([N+](=O)[O-])cc2)C1c1cc(Br)ccc1[N+](=O)[O-] (stereo not given)	8.2
Cc1oc(-c2ccccc2)cc1C(=O)NC(Cc1ccccc1)C(=O)O (stereo not given)	0.9
CC1(O)CC(=O)C(C(=O)c2ccccc2)C(c2ccc([N+](=O)[O-])cc2)C1C(=O)c1ccccc1 (stereo not given)	-3.2
O=C1NC(=Nc2ccc(O)cc2)CS1	9.1
O=C(Nc1ccc([N+](=O)[O-])cc1Br)c1ccc(Br)o1	4.9
CCOc1ccc(/C=C/C(=O)c2ccc(F)cc2)cc1	-9.3
COc1ccc(C2CC(=O)C3=C(C2)Nc2ccccc2NC3c2ccc(C)cc2)cc1 (stereo not given)	-3.1
CCc1c(C)nc2[nH]nc(-c3ccc(C)cc3)n2c1=O	-0.8
O=C1/C(=C/c2ccc(Br)cc2)SC(=S)N1/N=C/c1ccc(Br)cc1	-6.6
CCOc1ccc(S(=O)(=O)N(CC(=O)Nc2ccccc2OCC)c2ccc(C)cc2)cc1	66.5*
COc1ccc(Br)cc1C(=O)Nc1ccc2nn(-c3ccc(F)cc3)nc2c1	2.3
COc1ccc(C2CC(=O)C3=C(C2)Nc2ccccc2NC3c2cc3c(cc2Cl)OCO3)cc1 (stereo not given)	6.9
CCOc1ccc(Nc2nc(-c3c(C)nc4sccn34)cs2)cc1	93.2*
COCCNC(=O)/C(=C/c1ccc(C(C)C)cc1)NC(=O)c1ccccc1	2.0
CCc1ccc(C2Nc3ccccc3NC3=C2C(=O)CC(c2ccc(OC)c(OC)c2)C3)cc1 (stereo not given)	89.1*
Cc1ccc(/C=C2/SC(=S)N(CCC(=O)N3CCCCC3)C2=O)cc1	-7.8
SMILES	ER stress surv
O=C1ON=C(c2ccc(Cl)cc2)/C1=C/C=C/c1ccccc1	0.7
COc1ccc(C2CC(=O)C3=C(C2)Nc2ccccc2NC3c2ccccc2OC)cc1 (stereo not given)	3.1
O=C1CC(c2ccccc2)CC2=C1C(c1ccc(Cl)c([N+](=O)[O-])c1)Nc1ccccc1N2 (stereo not given)	99.6*
Cc1cc(C)c(C(=O)/C(=C/c2cccs2)c2ccccc2)c(=O)[nH]1	-1.7
COc1ccc(C2CC(=O)C3=C(C2)Nc2ccccc2NC3c2c(Cl)cccc2Cl)cc1 (stereo not given)	2.0
Cc1c(Cl)cccc1N=C1NC(=O)/C(=C/c2ccc(OC(C)C)cc2)S1	-1.0
O=[N+]([O-])c1ccccc1OCCCCCCNCCO	-3.1
COc1ccc(N2C(=O)c3ccc(OCCOc4ccc5c(c4)C(=O)N(c4ccc(OC)cc4)C5=O)cc3C2=O)cc1	11.5
COc1ccc(NC(=O)CCN2C(=O)/C(=C\c3cccc(OC)c3)SC2=S)cc1	25.9
O=C1C=C(Nc2ccccc2C(=O)O)CC(c2ccccc2)C1 (stereo not given)	12.4
COc1ccc(C2Nc3ccccc3NC3=C2C(=O)CC(c2ccc(Cl)cc2)C3)cc1 (stereo not given)	8.2
Cc1ccc(OCC(=O)N2CCN(c3ccccc3)CC2)c(C)c1	10.3
CC(C)OP(=O)(OC(C)C)C(Nc1cccc([N+](=O)[O-])c1)c1cccc([N+](=O)[O-])c1 (stereo not given)	5.5
COP(=O)(OC)C(Nc1cc(Cl)cc(Cl)c1)c1cccc(O)c1 (stereo not given)	-2.8
O=C1c2ccccc2C(=O)N1CC#CCN1CCN(C(c2ccccc2)c2ccccc2)CC1	67.5*
